In PubChem BioAssay (Tox21) one finds Potency, activation and outcome data, which are given here for 8 compounds.

Results filed as inconclusive are left out. A number with no mark means an inactive call. The source made the active and inactive calls. Unless noted, the call rests on the fitted dose curve; in most records, active means well fitted curve in the direction sought with a large enough effect in the repeat runs; inconclusive means weak or mixed curves; inactive means no such curve, though single readings can be large; an effect the other way counts as inactive or inconclusive.

Assay [1] can be described thus: qHTS assay to identify small molecule antagonists of the glucocorticoid receptor (GR) signaling pathway - cell viability counter screen (AID 720693). Further: nearly all actives have a fitted effect of over 55% in size. Background: qHTS replaces the single test concentration by a dilution series.
A short description of assay [2]: qHTS assay for identifying genotoxic compounds that show differential cytotoxicity against isogenic chicken DT40 cell lines with known DNA damage response pathways - wild type cell line (AID 743012). Further: nearly all actives have a fitted effect of over 60% in size. Further: potency means the concentration at half of the fitted maximal effect. An outline of the steps: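 Cells (DT40 wild type, 300/well) are treated with DMSO-dissolved compounds after a ~0.5 h pre-incubation and kept 40 h at 37 C/5% CO2. Viability is then measured by CellTiter-Glo luminescence following 30 min at room temperature.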

Assay [3] can be described thus: qHTS assay for identifying genotoxic compounds that show differential cytotoxicity against isogenic chicken DT40 cell lines with known DNA damage response pathways - Rev3 mutant cell line (AID 743014). Further: nearly all actives have a fitted effect of over 55% in size. Further: potency means the concentration at half of the fitted maximal effect.
A short description of assay [4]: qHTS assay for identifying genotoxic compounds that show differential cytotoxicity against isogenic chicken DT40 cell lines with known DNA damage response pathways - Rad54/Ku70 mutant cell line (AID 743015). Further: nearly all actives have a fitted effect of over 60% in size. Further: potency means the concentration at half of the fitted maximal effect.
Assay [5] is described as follows: qHTS assay to identify small molecule antagonists of the androgen receptor (AR) signaling pathway - cell viability counter screen (AID 743033; further: nearly all actives have a fitted effect of over 45% in size).
Assay [6] in a line: qHTS assay to identify small molecule antagonists of the androgen receptor (AR) signaling pathway using the MDA cell line - cell viability counter screen (AID 743041; further: nearly all actives have a fitted effect of over 45% in size). The gist of the method: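 MDA-kb2 AR-luc cells (MMTV-luciferase, AR/GR responsive) treated with compounds plus R1881 agonist for 16 h at 37C. CellTiter-Fluor added at 15.5 h; fluorescence read after 30 min in the same wells.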

Assay [7] is described as follows: qHTS assay to identify small molecule antagonists of the thyroid receptor (TR) signaling pathway - cell viability counter screen (AID 743064). Further: nearly all actives have a fitted effect of over 50% in size. An outline of the steps: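 In-well cytotoxicity read by CellTiter-Fluor (30 min, 37 C) following 23.5 h exposure of GH3 cells bearing a TRE-luciferase sensor. Compounds were added alongside 1 nM (final) T3 to drive TR transactivation.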

The nature of assay [8]: qHTS assay to identify small molecule antagonists of the thyroid receptor (TR) signaling pathway (AID 743065). Further: nearly all actives have a fitted effect of over 55% in size. The gist of the method: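 GH3.TRE-Luc rat pituitary cells (two TREs driving luciferase) were dosed with compound, then stimulated with 1 nM T3 (final) for 23.5 h at 37 C. ONE-Glo luminescence was the read-out, with CellTiter-Fluor fluorescence as the cytotoxicity counter-screen.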

Assay [9] has as its system thyroid hormone receptor (rat, GH3 cells). Nature of the assay: qHTS assay to identify small molecule agonists of the thyroid receptor (TR) signaling pathway (AID 743066; calls by dose curve).
A short description of assay [10]: qHTS assay to identify small molecule antagonists of the estrogen receptor alpha (ER-alpha) signaling pathway - cell viability counter screen (AID 743074; calls by dose curve;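 further: HEK293 cells carrying ER-alpha-UAS-bla reporter stimulated with 17beta-estradiol; nearly all actives have a fitted effect of over 45% in size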).
The nature of assay [11]: qHTS assay to identify small molecule antagonists of the estrogen receptor alpha (ER-alpha) signaling pathway using the BG1 cell line - cell viability counter screen (AID 743081).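 Further: compound given together with 17beta-estradiol as the ER stimulus; nearly all actives have a fitted effect of over 45% in size.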
Assay [12] deals with Estrogen receptor (Homo sapiens) (UniProt P03372). Nature of the assay: qHTS assay to identify small molecule agonists of the estrogen receptor alpha (ER-alpha) signaling pathway (AID 743075; calls by dose curve).
Sequence of Estrogen receptor (Homo sapiens) (P03372 whole entry, looked up): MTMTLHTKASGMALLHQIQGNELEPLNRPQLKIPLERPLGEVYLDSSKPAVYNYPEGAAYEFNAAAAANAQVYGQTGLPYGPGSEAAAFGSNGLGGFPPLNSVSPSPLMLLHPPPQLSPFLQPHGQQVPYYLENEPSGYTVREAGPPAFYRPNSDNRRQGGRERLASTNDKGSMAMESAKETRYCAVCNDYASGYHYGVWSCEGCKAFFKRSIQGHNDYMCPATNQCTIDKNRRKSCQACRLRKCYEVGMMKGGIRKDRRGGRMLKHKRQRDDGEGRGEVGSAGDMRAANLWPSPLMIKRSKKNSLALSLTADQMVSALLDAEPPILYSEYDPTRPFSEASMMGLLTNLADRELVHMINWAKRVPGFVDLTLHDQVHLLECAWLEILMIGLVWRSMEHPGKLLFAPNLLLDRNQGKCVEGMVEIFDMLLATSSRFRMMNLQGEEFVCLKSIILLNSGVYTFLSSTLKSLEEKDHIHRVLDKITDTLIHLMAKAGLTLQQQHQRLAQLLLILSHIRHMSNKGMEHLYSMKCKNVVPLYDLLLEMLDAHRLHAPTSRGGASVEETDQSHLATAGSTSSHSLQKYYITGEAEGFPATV
For assay [13] the target is unchanged. Kind of assay: qHTS assay to identify small molecule agonists of the estrogen receptor alpha (ER-alpha) signaling pathway using the BG1 cell line (AID 743079). Further: nearly all actives have a fitted effect of over 20% in size. Particulars: BG1Luc4E2 cells, ERE-luciferase agonist, 22 h.
A short description of assay [14]: qHTS assay to identify small molecule antagonists of the estrogen receptor alpha (ER-alpha) signaling pathway using the BG1 cell line (AID 743080; calls by dose curve;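 further: BG1 cells stimulated with 17beta-estradiol alongside compound; nearly all actives have a fitted effect of over 25% in size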). The gist of the method:
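Luminescence from a 4×ERE-luciferase reporter in BG1-Luc-4E2 cells served as read-out. Cells, pre-cultured 5 days in stripped-serum phenol-red-free medium, were exposed to compound with 17beta-estradiol co-stimulation for 21.5 h at 37 C.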

In a further assay the target is Aromatase (Homo sapiens) (UniProt P11511). Kind of assay: qHTS assay to identify aromatase inhibitors (AID 743083). Further: nearly all actives have a fitted effect of over 55% in size. Further: potency means the concentration at half of the fitted maximal effect.
Sequence of Aromatase (Homo sapiens) (P11511 whole entry, looked up): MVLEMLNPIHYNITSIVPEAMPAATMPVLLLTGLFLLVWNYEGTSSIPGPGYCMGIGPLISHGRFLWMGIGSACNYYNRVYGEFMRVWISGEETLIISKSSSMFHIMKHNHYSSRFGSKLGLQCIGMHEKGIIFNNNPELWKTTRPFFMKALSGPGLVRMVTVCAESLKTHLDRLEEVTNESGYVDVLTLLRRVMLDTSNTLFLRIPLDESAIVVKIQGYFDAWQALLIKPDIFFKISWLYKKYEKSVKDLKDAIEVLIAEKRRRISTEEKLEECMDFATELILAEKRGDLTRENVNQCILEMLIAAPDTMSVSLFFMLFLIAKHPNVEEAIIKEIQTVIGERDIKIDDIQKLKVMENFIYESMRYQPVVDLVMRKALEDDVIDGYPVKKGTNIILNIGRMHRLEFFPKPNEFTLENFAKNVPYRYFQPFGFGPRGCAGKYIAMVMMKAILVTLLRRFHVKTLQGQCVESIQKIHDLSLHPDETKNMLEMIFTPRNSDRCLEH
Assay [15] is described as follows: qHTS assay to identify aromatase inhibitors - cell viability counter screen (AID 743084).
The target in assay [16] is Androgen receptor (Homo sapiens) (UniProt P10275). Kind of assay: qHTS assay to identify small molecule antagonists of the androgen receptor (AR) signaling pathway (AID 743035; active means well fitted inhibition curve with a large enough effect in the signal ratio in the repeat runs, not every such curve was filed as active; the % refers to the signal ratio). An outline of the steps: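 Antagonism is scored as loss of R1881-driven beta-lactamase reporter expression in HEK293 cells carrying the reporter under a UAS element, after 16 h co-treatment at 37C and a 2 h room-temperature FRET substrate read.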
Sequence of Androgen receptor (Homo sapiens) (P10275 whole entry, looked up): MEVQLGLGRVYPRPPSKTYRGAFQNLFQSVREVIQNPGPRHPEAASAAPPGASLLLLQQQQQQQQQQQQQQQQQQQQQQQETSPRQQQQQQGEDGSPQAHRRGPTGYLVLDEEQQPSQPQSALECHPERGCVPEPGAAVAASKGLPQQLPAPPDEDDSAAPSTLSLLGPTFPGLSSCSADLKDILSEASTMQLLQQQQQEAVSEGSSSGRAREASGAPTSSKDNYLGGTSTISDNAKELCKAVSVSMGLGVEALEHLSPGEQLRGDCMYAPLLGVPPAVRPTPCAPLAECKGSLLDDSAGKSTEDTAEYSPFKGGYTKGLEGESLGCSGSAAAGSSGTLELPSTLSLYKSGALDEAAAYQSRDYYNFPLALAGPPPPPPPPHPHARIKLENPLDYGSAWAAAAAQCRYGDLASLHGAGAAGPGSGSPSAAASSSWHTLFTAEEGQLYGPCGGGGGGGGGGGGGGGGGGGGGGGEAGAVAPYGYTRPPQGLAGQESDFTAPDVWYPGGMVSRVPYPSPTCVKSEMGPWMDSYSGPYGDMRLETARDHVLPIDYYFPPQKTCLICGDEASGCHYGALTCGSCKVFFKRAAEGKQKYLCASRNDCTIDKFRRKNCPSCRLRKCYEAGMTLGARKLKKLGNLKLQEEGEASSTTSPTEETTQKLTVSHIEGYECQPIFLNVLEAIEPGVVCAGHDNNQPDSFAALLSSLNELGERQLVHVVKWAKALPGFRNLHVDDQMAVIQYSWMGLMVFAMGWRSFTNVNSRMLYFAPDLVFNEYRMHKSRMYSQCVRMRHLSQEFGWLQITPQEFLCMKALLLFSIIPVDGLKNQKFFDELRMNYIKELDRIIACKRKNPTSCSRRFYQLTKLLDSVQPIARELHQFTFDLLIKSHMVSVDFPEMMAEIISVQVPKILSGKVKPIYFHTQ

Assay [17] has the same target. Kind of assay: qHTS assay to identify small molecule agonists of the androgen receptor (AR) signaling pathway (AID 743036; active means well fitted activation curve with a large enough effect in the signal ratio in the repeat runs, with a control signal flat, not every such curve was filed as active; the % refers to the signal ratio). The gist of the method:
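Activation was read as beta-lactamase FRET signal from LiveBLAzer B/G substrate, added for 2 h at room temperature. Before that, GeneBLAzer AR-UAS-bla GripTite (HEK293) cells had 16 h compound exposure at 37C.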

For assay [18] the target is unchanged. Nature of the assay: qHTS assay to identify small molecule antagonists of the androgen receptor (AR) signaling pathway using the MDA cell line (AID 743042; further: nearly all actives have a fitted effect of over 55% in size). The gist of the method:
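MDA-kb2 breast carcinoma cells carrying MMTV-luciferase (AR/GR responsive) were co-treated with compounds and the agonist R1881 for 16 h at 37C. Inhibition read as ONE-Glo luminescence; CellTiter-Fluor fluorescence measured in parallel for cytotoxicity.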

Assay [19] concerns the target Estrogen receptor (Homo sapiens) (UniProt P03372). Kind of assay: qHTS assay to identify small molecule antagonists of the estrogen receptor alpha (ER-alpha) signaling pathway (AID 743069; active means well fitted curve in the direction sought with a large enough effect in the signal ratio in the repeat runs, not every such curve was filed as active; the % refers to the signal ratio). An outline of the steps:
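HEK293 ER-alpha-UAS-bla GripTite cells, held overnight in 2% charcoal-stripped FBS, 5,000 cells/well, preincubated 4 h, then compound plus 17beta-estradiol for 18 h at 37C. Beta-lactamase read by LiveBLAzer B/G FRET substrate, 2 h at room temperature.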
On the % scale 0 is the no-effect control and ±100 the full control effect.

As to `CC(C)(C)C(=O)C(Cl)Cl`, the Potency entry in assay [1], in assay [2], in assay [3], in [4], in [5] and in [6] was “inactive” throughout. For the same compound, the Potency entry in assay [7], in assay [8], in [9], in assay [10] and in [11] was “inactive” throughout.
With `CC1NCCOC1c1ccccc1` (stereo not drawn), the Potency result in assay [1], in assay [2], in assay [3], in assay [4], in assay [5] and in assay [6] was “inactive” each time. The Potency entry in [7], in assay [8], in assay [9], in assay [10], in assay [12] and in assay [14] was “inactive” each time. The Potency result (in [11]; with Aromatase (Homo sapiens); in [15]) was “inactive” in each case. Also, the activation in assay [13] (at 70.3 µM (top of the series)) was 12.2%.
Take `N[C@@H]1C[C@H]1c1ccccc1`: the Potency result in assay [1], in assay [2], in [3], in [4], in assay [5] and in assay [16] was “inactive” in each case. In addition, the Potency result in assay [6], in [18], in assay [7], in assay [8], in [9] and in [19] was “inactive” each time. The Potency result in assay [10], in assay [12], in assay [14], in assay [11] and in [15] was “inactive” in each case. Moreover, the call in [17] was inactive. The activation in assay [13] (at 70.3 µM (top of the series)) is 1.81%.
As for `Cc1cc(OC(=O)N(C)C)nn1C(=O)N(C)C`, the Potency result in assay [1], in assay [2], in assay [3], in assay [4], in assay [5] and in assay [6] was “inactive” in each case. In addition, the Potency entry in assay [7], in [8], in [9], in assay [19], in assay [12] and in assay [14] was “inactive” each time. Further, the Potency result (in assay [11]; with Aromatase (Homo sapiens); in assay [15]) was “inactive” throughout. The activation in assay [13] (at 70.3 µM (top of the series)) is -8.77%.
For `O=C1CCCCC1Cl` (stereo not drawn), the Potency result in assay [1], in [2], in assay [3], in [4], in [5] and in assay [6] was “inactive” in each case. For the same compound, the Potency result (in assay [7]; in [8]; in [9]; in assay [11]; with Aromatase (Homo sapiens); in assay [15]) was “inactive” throughout.
Take `CCOC(=O)C(Cl)Cc1cc(-n2nc(C)n(C(F)F)c2=O)c(F)cc1Cl` (stereo not drawn): the Potency result in assay [1], in assay [5], in [6], in assay [7], in assay [8] and in assay [9] was “inactive” throughout. The Potency result in assay [19], in [10], in [12], in [14], in [11] and in assay [15] was “inactive” in each case. The Potency is 54.5 µM (active) in assay [2], 61.1 µM (active) in assay [3], 54.5 µM (active) in assay [4] and 54.5 µM (active) in the assay with Aromatase (Homo sapiens).
For the compound `C[C@H](N)C(=O)c1ccccc1`, the Potency entry in [1], in assay [2], in [3], in [4], in [5] and in assay [16] was “inactive” in each case. The Potency result in [6], in assay [18], in [7], in [8], in [9] and in assay [19] was “inactive” in each case. Moreover, the Potency entry (in [10]; in assay [12]; in [14]; in [11]; with Aromatase (Homo sapiens); in assay [15]) was “inactive” in each case. Besides, the outcome in assay [17] was inactive. In addition, the activation in assay [13] (at 70.3 µM (top of the series)) is -5.09%; in [13] (at 95 µM (top of the series)), 4.39%.
Take `COc1ccc(C=O)cc1O`: the Potency result in assay [1], in assay [2], in assay [3], in assay [4], in [5] and in assay [6] was “inactive” each time. The Potency entry in assay [18], in assay [8], in assay [9], in [19], in assay [10] and in assay [12] was “inactive” in each case. Moreover, the Potency entry (in [14]; in assay [11]; in the assay with Aromatase (Homo sapiens); in assay [15]) was “inactive” in each case. Further, the activation in assay [13] (at 95 µM (top of the series)) is 10.8%.
